Experimental data as given in PubChem BioAssay AID1159580 (chemical genetic matrix, 2015).
Several values for one entry are separate records, joined by “and”; a condition that tells them apart may be missing. Identical values can stand only once. Out of some 5,500 compounds screened, about 2,000 (36%) were called active. Inconclusive results (about 18%) are left out. No stated cut-off is given here; in the data, active means normalized growth mostly below about 0.91 (no sharp cut-off); inconclusive means no clear call, values can overlap the other calls; inactive means mostly above about 0.92. The list shows a part of the results.

Assay: chemical genetic growth profiling, strain panel (AID 1159580);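 further: tested at 20 µM; growth read once vehicle control cultures reached saturation at 30 °C; 1 = growth at the plate median or of vehicle wells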
Conditions: S. cerevisiae deletion strains, growth OD

Measured: normalized growth

Cn1cnc([N+](=O)[O-])c1Sc1ncnc2nc[nH]c12
inactive: locus YAL021C, strain ccr4, stronger effect = lower value 1.03 | locus YAL026C, strain drs2, stronger effect = lower value 1.04 | locus YAL030W, strain snc1, stronger effect = lower value 1.02 | locus YAL040C, strain CLN3, stronger effect = lower value 1.01 | locus YBL061C, strain skt5, stronger effect = lower value 1.03 | locus YBR009C, strain hhf1, stronger effect = lower value 1.01 | locus YBR021W, strain FUR4, stronger effect = lower value 1.02 | locus YBR023C, strain chs3, stronger effect = lower value 1.02 | locus YBR171W, strain sec66, stronger effect = lower value 1.02 | locus YBR229C, strain ROT2, stronger effect = lower value 1.01 | locus YBR231C, strain swc5, stronger effect = lower value 1.01 | locus YBR279W, strain paf1, stronger effect = lower value 1.01 | locus YCL011C, strain gbp2, stronger effect = lower value 1.01 | locus YCL016C, strain dcc1, stronger effect = lower value 1.04 | locus YCL029C, strain bik1, stronger effect = lower value 0.997 | locus YCL069W, strain vba3, stronger effect = lower value 1.02 | locus YCR088W, strain abp1, stronger effect = lower value 1.02 | locus YDL005C, strain med2, stronger effect = lower value 1.01 | locus YDL035C, strain GPR1, stronger effect = lower value 1.03 | locus YDL040C, strain nat1, stronger effect = lower value 1.02 | locus YDL074C, strain BRE1, stronger effect = lower value 1.01 | locus YDL101C, strain DUN1, stronger effect = lower value 1.01 | locus YDL134C, strain PPH21, stronger effect = lower value 1.02 | locus YDL185W, strain tfp1, stronger effect = lower value 1 | locus YDL192W, strain arf1, stronger effect = lower value 0.994 | locus YDR001C, strain nth1, stronger effect = lower value 1.02 | locus YDR069C, strain doa4, stronger effect = lower value 1.02 | locus YDR101C, strain arx1, stronger effect = lower value 0.999 | locus YDR137W, strain rgp1, stronger effect = lower value 1.02 | locus YDR150W, strain NUM1, stronger effect = lower value 0.999 | locus YDR159W, strain sac3, stronger effect = lower value 1 | locus YDR162C, strain NBP2, stronger effect = lower value 1.03 | locus YDR195W, strain ref2 0.996 | locus YDR297W, strain sur2, stronger effect = lower value 1.03 | locus YDR318W, strain mcm21, stronger effect = lower value 0.996 | locus YDR334W, strain swr1, stronger effect = lower value 1.03 | locus YDR335W, strain msn5, stronger effect = lower value 1.01 | locus YDR363W, strain ESC2, stronger effect = lower value 1.01 | locus YDR388W, stronger effect = lower value 0.985 | locus YDR392W, strain spt3, stronger effect = lower value 1.04 | locus YDR502C, strain sam2, stronger effect = lower value 0.985 | locus YEL003W, strain gim4, stronger effect = lower value 1.03 | locus YEL037C, strain rad23, stronger effect = lower value 1.01 | locus YEL061C, strain CIN8 (second series), stronger effect = lower value 1.03 | locus YEL061C, strain CIN8, stronger effect = lower value 1.01 | locus YER002W, strain NOP16, stronger effect = lower value 0.995 | locus YER015W, strain faa2, stronger effect = lower value 1.02 | locus YER016W, strain bim1, stronger effect = lower value 1.01 | locus YER110C, stronger effect = lower value 0.989 | locus YER111C, strain swi4, stronger effect = lower value 1.03 | locus YER155C, strain BEM2 (second series), stronger effect = lower value 0.996 | locus YER155C, strain BEM2, stronger effect = lower value 1.01 | locus YER167W, strain BCK2, stronger effect = lower value 1.02 | locus YFR010W, strain ubp6, stronger effect = lower value 1 | locus YGL078C, strain dbp3, stronger effect = lower value 0.988 | locus YGL086W, strain mad1, stronger effect = lower value 0.991 | locus YGL167C, strain pmr1, stronger effect = lower value 1.02 | locus YGL173C, strain kem1, stronger effect = lower value 1.02 | locus YGL227W, strain vid30, stronger effect = lower value 1 | locus YGL240W, strain doc1, stronger effect = lower value 1.04 | locus YGL248W, strain PDE1, stronger effect = lower value 1.01 | locus YGL253W, strain hxk2, stronger effect = lower value 1.03 | locus YGR078C, strain PAC10, stronger effect = lower value 1.01 | locus YGR135W, strain pre9, stronger effect = lower value 0.991 | locus YGR229C, strain SMI1, stronger effect = lower value 1.03 | locus YGR252W, strain gcn5, stronger effect = lower value 0.974 | locus YHR013C, strain ard1, stronger effect = lower value 1.02 | locus YHR027C, strain rpn1, stronger effect = lower value 1.03 | locus YHR030C, strain SLT2, stronger effect = lower value 1.02 and 1.08 | locus YHR079C, strain IRE1 (second series), stronger effect = lower value 0.995 | locus YHR079C, strain IRE1, stronger effect = lower value 1.05 | locus YHR094C, strain hxt1, stronger effect = lower value 0.994 | locus YHR129C, strain ARP1, stronger effect = lower value 1.01 | locus YHR142W, strain chs7, stronger effect = lower value 1.06 | locus YHR200W, strain rpn10, stronger effect = lower value 0.994 | locus YIL066C, strain RNR3, stronger effect = lower value 1.03 | locus YIL073C, strain SPO22, stronger effect = lower value 1.02 | locus YIL125W, strain kgd1, stronger effect = lower value 0.991 | locus YIR030C, strain dcg1, stronger effect = lower value 0.992 | locus YJL092W, strain hpr5, stronger effect = lower value 1.02 | locus YJL095W, strain BCK1 (second series), stronger effect = lower value 1 | locus YJL095W, strain BCK1, stronger effect = lower value 0.988 and 1.05 | locus YJL115W, strain asf1, stronger effect = lower value 1.05 | locus YJL129C, strain trk1, stronger effect = lower value 1.03 | locus YJL134W, strain LCB3, stronger effect = lower value 1.01 | locus YJL154C, strain vps35, stronger effect = lower value 1.02 | locus YJL164C, strain tpk1, stronger effect = lower value 1.04 | locus YJL166W, strain qcr8, stronger effect = lower value 1.02 | locus YJL168C, strain set2, stronger effect = lower value 0.993 | locus YJL187C, strain SWE1 (second series), stronger effect = lower value 0.997 | locus YJR043C, strain POL32, stronger effect = lower value 1.04 | locus YJR066W, strain TOR1, stronger effect = lower value 0.998 | locus YJR075W, strain HOC1, stronger effect = lower value 1.01 and 0.99
